Screening results deposited in PubChem BioAssay by several laboratories.
Only some compounds are listed: those with a hit (about 1.9% of all), similar ones and a draw of the others.
APP transl inh: inhibitors of APP translation via 5'UTR reporter, primary screen, APP 5'UTR luciferase, SH-SY5Y cells; SH-SY5Y APP 5'UTR-luciferase reporter, luminescence; inhibition, % at 2 µM; 0.82% of 190,000 active; AID 1285, 2008;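 active = inhibition above a set limit, derived from the sample mean plus 3 SD, cut at about 45% in these data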
BaF3 parental: parental Ba/F3 cell viability inhibition, counter-screen for JAK2V617F inhibitor project, murine pro-B, CellTiter-Glo luminescence. CellTiter-Glo ATP luminescence. inhibition, % at 5.6 µM. 1.1% of 220,000 active. AID 1486, 2009;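 active = inhibition above a per-campaign cutoff, the mean inhibition of all tested compounds plus 3 SD, cut at about 27% in these data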;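 also: 0% = DMSO wells and 100% = JAK Inhibitor I control wells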
Ba/F3 V617F tox: reduced viability of JAK2V617F-dependent Ba/F3 cells, primary screen, JAK2V617F inhibitor project, cell-based, Ba/F3 EpoR-JAK2V617F, luminescence; ATP luminescence; inhibition, % at 5.6 µM; 1.1% of 220,000 active; AID 1446, 2008;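 active = inhibition above the campaign mean plus 3 SD over all tested compounds, cut at about 24% in these data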;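 also: cytokine-independent growth of Ba/F3 cells driven by EpoR plus mutant JAK2; 0% = DMSO-treated cells and 100% = JAK inhibitor I control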
KLF5 inhibitor: KLF5 expression inhibitors, primary screen, DLD-1 cells, luminescence; DLD-1 KLF5 promoter-luciferase reporter; inhibition, % at 5 µM; 0.23% of 290,000 active; AID 1700, 2009;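 active = inhibition above a per-plate limit of that plate's mean compound inhibition plus 3 SD, cut at about 60% in these data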;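 also: 0% = DMSO wells and 100% = LY294002 at 200 µM; higher means less KLF5 promoter-driven luciferase light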
IEC-6 tox: cytotoxicity in IEC-6 intestinal epithelial cells, primary screen, cytotoxicity control for KLF5 inhibitor project, cell-based, luminescence. IEC-6 cytotoxicity, luminescence viability. inhibition, % at 5 µM. 0.78% of 290,000 active. AID 1825, 2009; in the data active = inhibition above about 22%;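 also: 0% = plate median of test compound wells and 100% = cytotoxic reference compound wells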
BaF3 tox 2: parental Ba/F3 cell viability inhibition, counter-screen for JAK2V617F inhibitor project, murine pro-B, CellTiter-Glo luminescence. 31% of 580 active. cells kept alive by added IL-3. shares compounds with Ba/F3 V617F tox. inhibition, % at 5.6 µM;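 active = cell growth inhibition above the hit limit set in the earlier mutant JAK2 cell screen, cut at about 27% in these data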;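 also: plate controls were DMSO-treated cells for no effect and JAK Inhibitor I control wells for full effect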
JAK2V617F conf: viability loss in Ba/F3 EpoR-JAK2V617F cells, confirmation, JAK2V617F inhibitor project, cell-based, luminescence, triplicate; CellTiter-Glo luminescence; 66% of 580 active; inhibition, % at 5.6 µM; shares compounds with Ba/F3 V617F tox;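 active = mean inhibition above the hit cutoff derived in the earlier primary screen, cut at about 25% in these data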;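 also: 0% = DMSO-treated cells and 100% = JAK inhibitor I control wells; higher means lower luminescence from reduced cell ATP and viability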
Active calls of the source: *; . = not tested or not shown.

SMILES	APP transl inh	BaF3 parental	Ba/F3 V617F tox	KLF5 inhibitor	IEC-6 tox	BaF3 tox 2	JAK2V617F conf
Cc1cccnc1Nc1nc(-c2ccc(O)c(O)c2)cs1	-39.3	24.7	80.5*	-176.3	14.3	24.5	92.6*
CC1=CC(C)C2(CO)COC(c3ccccc3O)C1C2C (stereo not given)	3.1	3.0	58.1*	10.9	-3.1	-5.0	0.7
COc1cc(/C=C/C(=O)O)cc(S(=O)(=O)Nc2ccc3c(c2)CCC3)c1OC	.	.	.	-16.1	0.0	.	.
CCSc1nnc([C@H](Cc2ccccc2)NC(=O)OC(C)(C)C)o1	14.1	6.1	0.5	-2.0	-3.1	.	.
NC(N)=Nc1cc2ccccc2c2ccccc12	.	8.6	27.9*	-13.3	9.2	3.1	32.6*
CCc1ccc(Nc2ccc(S(=O)(=O)N3CCOCC3)cc2[N+](=O)[O-])cc1	0.1	12.0	81.7*	-34.0	-6.3	2.8	16.6
COCCOC(=O)c1[nH]c2c(c1C)C(=O)CC(c1ccc(OC)c(OC)c1)C2 (stereo not given)	.	.	.	-27.4	2.5	.	.
CCCC(=O)c1ccc(N2CCC(C)CC2)c(F)c1	-12.9	0.3	-1.5	2.5	6.9	.	.
COc1ccc(CNC(=O)CN(C(=O)CCC(=O)Nc2ccccn2)c2ccc(C)cc2)cc1	.	.	.	-6.2	-2.1	.	.
Oc1ccc(/C=C/c2ccnc3ccccc23)cc1	-69.2	25.8	46.6*	-64.8	9.3	6.8	42.5*
O=[N+]([O-])c1ccc(N/N=C/c2c[nH]c3ccccc23)cc1	8.2	31.9*	52.2*	-11.4	11.3	.	.
O=C(CSc1ccc2ccccc2c1)NCCc1ccc(O)c(O)c1	25.9	7.7	51.6*	-12.8	1.5	51.2*	92.7*
CC1=C(C(=O)OC(C)(C)C)C(c2cccc3ccccc23)NC(=O)N1 (stereo not given)	.	.	.	-3.4	3.9	.	.
CCOC(=O)C1(Cc2ccccc2C(F)(F)F)CCN(C2CCN(C(C)C)CC2)CC1	9.0	15.9	73.2*	-4.9	17.2	13.6	42.3*
COc1ccccc1NC(=O)c1ccccc1C(=O)Nc1ccccc1OC	.	.	.	13.3	3.6	.	.
CC(/C=C/c1ccc2c(c1)OCO2)=N/NC(=O)c1ccc(C)nc1	-13.1	0.7	-3.3	-14.1	-2.2	.	.
O=C(NCCN1CCOCC1)c1cc(Cl)ccc1Cl	.	.	.	-22.1	1.5	.	.
CCc1ccc(CN2CCC(n3nccc3NC(=O)c3ccccc3)CC2)o1	.	.	.	-15.8	1.6	.	.
Cc1cccnc1NC(=O)c1ccc(OCc2c(C)noc2C)cc1	.	.	.	-36.0	-2.3	.	.
Cc1cc(C)nc(N(C#N)CCOc2ccccc2)n1	10.5	17.9	54.1*	-11.2	-1.4	9.5	17.6
O=C(NNC(=S)Nc1ccc(Cl)c(Cl)c1)c1ccccn1	30.9	4.2	31.6*	49.9	6.5	51.0*	47.2*
COc1ccc(C2c3ccc4ccccc4c3Oc3ncn(CCCO)c(=N)c32)cc1OC (stereo not given)	.	0.8	81.3*	-1.3	5.7	0.1	8.2
CCCN(CC1CC1)C(=O)CSc1ncnc2sccc12	-20.6	2.7	-1.8	-11.1	4.6	.	.
COc1ccccc1C(=O)Nc1ccnn1C1CCN(Cc2cnn(C)c2C)CC1	.	.	.	-28.8	12.2	.	.
Cc1ccccc1CS(=O)(=O)c1nnc([C@H](Cc2ccccc2)NC(=O)OC(C)(C)C)o1	69.9*	1.8	37.3*	6.7	4.4	1.7	95.0*
SMILES	APP transl inh	BaF3 parental	Ba/F3 V617F tox	KLF5 inhibitor	IEC-6 tox	BaF3 tox 2	JAK2V617F conf
Cc1ccccc1CN1C(=O)CSc2ccc(C(=O)N3CCOCC3)cc21	8.2	12.3	33.0*	-31.6	1.4	-1.3	-0.9
COc1ccccc1Nc1nc(-c2c(C)nc3ncccn23)cs1	3.2	4.1	55.4*	-20.5	9.5	33.4*	59.0*
CC(C)(C)c1ccc(/C=N/N2CCN(c3ccccn3)CC2)cc1	.	6.1	-3.1	-12.8	-1.2	.	.
CC(C)(C)OC(=O)NCCCC[C@H](NC(=O)c1nc[nH]c1C(=O)N1CCN(C(=O)OC(C)(C)C)CC1)C(=O)OC(C)(C)C	-16.7	-6.3	3.7	-5.8	9.1	.	.
Cc1nc(NCc2ccco2)c2c(C)c(C)sc2n1	3.5	3.7	26.8*	2.8	18.5	34.1*	84.5*
COc1ccccc1C(C[N+](=O)[O-])c1c(N)n(C)c(=O)n(C)c1=O (stereo not given)	.	4.5	37.1*	-1.8	3.3	-0.7	96.1*
CCC(C)n1ncn(-c2ccc(N3CCN(c4ccc(O)cc4)CC3)cc2)c1=O (stereo not given)	0.3	7.6	32.8*	57.4	3.7	58.6*	48.3*
C#CC[N+](C)(C)CC#Cc1ccc(Cl)cc1	6.8	18.3	32.0*	-2.3	3.5	28.5*	82.9*
C/C(=C\C(=O)O)CC(=O)O	-14.2	4.2	53.0*	-6.7	5.0	-5.8	-7.1
O=C(N/N=C/c1cccc([N+](=O)[O-])c1)c1cc[n+](CCO)cc1	.	.	.	-5.8	1.6	.	.
O=C(Nc1nc(-c2ccccn2)cs1)C1CC1	-2.9	3.3	-0.9	-37.5	2.5	.	.
COc1ccc(-c2cnnc(N/N=C/c3ccc(O)c(O)c3)n2)cc1	-11.5	10.9	46.7*	14.4	-0.1	83.0*	99.6*
Cc1c(C(=O)OCC(C)C)[nH]c2c1C(=O)CC(c1cccs1)C2 (stereo not given)	59.0*	8.0	24.2*	36.7	10.6	58.9*	87.9*
Cc1cc(Cl)n2c(nc3cc(F)c(F)cc32)c1C#N	87.6*	24.2	47.6*	-0.4	13.1	33.1*	93.2*
CCOc1ccc(N2CC(O)(c3cccs3)[N+]3=C2CCCC3)cc1 (stereo not given)	-9.8	25.3	23.5*	-3.4	8.3	31.2*	46.2*
CC(=O)N(C)c1ccc(NC(=S)Nc2cccc3ccccc23)cc1	-12.8	3.8	3.2	-76.2	7.7	.	.
O=C(NCCCN1CCCC1)c1ccc(CS(=O)(=O)c2c(Cl)cccc2Cl)o1	.	.	.	-4.6	-1.2	.	.
S=c1[nH]c2cc(-c3ccccc3)ccc2o1	.	-1.8	-4.3	-24.3	1.3	.	.
CN1CCN(CCCN(Cc2cccs2)C(=S)Nc2ccc(Cl)cc2)CC1	-10.4	23.2	34.2*	-0.5	-2.5	27.6*	45.5*
Cc1ccc(C(=O)n2c(N)nc3ccccc32)cc1	-34.8	20.9	50.7*	51.2	8.6	6.1	-1.5
COc1ccc(CNC(=O)CN(Cc2ccccc2)C(=O)CCC(=O)Nc2ccccn2)cc1	.	.	.	-20.6	1.0	.	.
COc1cc(/C=N/N=C(N)N)ccc1OCc1ccc(Cl)cc1	-180.1	25.1	35.4*	-76.9	21.9*	34.6*	44.9*
Cc1ccccc1NC(=O)c1ccc([N+](=O)[O-])o1	-2.2	-2.4	-3.0	-52.6	20.5	.	.
